For orientation: AC50 means the midpoint of the concentration-response curve, whichever way the signal moves.

About 4,000 (25%) of roughly 16,000 compounds were called active. Not shown: some 26% with an inconclusive outcome. The list is a sample of the results. Unmarked numbers belong to inactive results. Calls follow the shape of the dose curve; as a rule, active = well fitted curve in the direction sought with a large enough effect; inconclusive = small, poorly fitted or top-dose-only effect, or effect the other way; inactive = no such curve, though single readings can be large or run the other way.
% is scaled to controls: 0 for no effect and ±100 for the full control effect.

In the experiment the target is Cytochrome P450 2C9 (Homo sapiens) (UniProt P11712). Nature of the experiment: Cytochrome panel assay with activity outcomes. The following applies: recombinant CYP, pro-luciferin dealkylation, luminescence, p450-cyp2c9; series mostly up to 57.1 µM; activity, negative = inhibition: at the top concentration.
Cytochrome P450 2C9 (Homo sapiens), sequence (P11712 whole entry, looked up): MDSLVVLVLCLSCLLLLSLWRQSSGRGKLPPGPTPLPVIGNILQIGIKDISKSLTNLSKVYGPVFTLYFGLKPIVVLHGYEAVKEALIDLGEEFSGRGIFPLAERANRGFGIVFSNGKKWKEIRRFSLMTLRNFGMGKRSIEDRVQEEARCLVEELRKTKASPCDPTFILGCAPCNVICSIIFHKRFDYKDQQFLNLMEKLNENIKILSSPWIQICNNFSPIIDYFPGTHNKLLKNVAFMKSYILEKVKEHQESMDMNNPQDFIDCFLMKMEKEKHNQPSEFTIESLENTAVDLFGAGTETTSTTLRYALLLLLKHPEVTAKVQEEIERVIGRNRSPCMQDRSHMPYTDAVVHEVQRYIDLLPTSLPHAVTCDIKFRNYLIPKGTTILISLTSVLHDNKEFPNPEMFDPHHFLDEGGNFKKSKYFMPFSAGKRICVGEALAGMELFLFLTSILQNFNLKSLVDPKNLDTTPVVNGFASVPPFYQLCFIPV
On to `Cc1ccc(S(=O)(=O)NC(=O)c2cccn2C)cc1`, for which the AC50 was 15.8 µM (active).

For the compound `Cc1ccccc1OCC(=O)N/N=C1\CCOc2c(C)cccc21`, the “activity, negative = inhibition” value is -0.88%. In the case of `COc1ccccc1C(=O)NCCn1cc(SCC(=O)Nc2nnc(C)s2)c2ccccc21`, the AC50 was 2.24 µM (active). As to `CCCC[C@@H]1C[C@H]1C(NC(=O)c1cccnc1)c1ccc(-c2ccccc2)cc1` (some centres undefined), the AC50 was 5.01 µM (active). Take `CO[C@@H]1/C=C\O[C@]2(C)Oc3c(C)c(O)c4c(O)c(cc(O)c4c3C2=O)NC(=O)/C(C)=C\C=C/[C@H](C)[C@@H](O)[C@H](C)[C@H](O)[C@H](C)[C@H](OC(C)=O)[C@@H]1C`: the activity, negative = inhibition is -6.49% [at 11.4 µM]. In the case of `CCC(=O)N1CCN(C(=O)c2ccccc2)CC1`, the “activity, negative = inhibition” value is 7.52%. As to `CN1CCN(c2ncc3nc(-c4cc(F)cc(F)c4)c(=O)n(C4CC4)c3n2)CC1`, the AC50 was 10 µM (active).

Take `CCCC[C@@H]1C[C@H]1C(NC(=O)c1cccs1)c1ccc(-c2ccccc2)cc1` (some centres undefined): the concentration at half-maximal activity (AC50) is 1.58 µM (active). The same measure, in the same setting: as for `O=C(Nc1cnn(Cc2ccc(Cl)cc2Cl)c1)c1cc(-c2cccs2)on1`, the figure is 8.91 µM (active).

For the compound `CCN(CC)CCOC(=O)C1(C2CCCCC2)CCCCC1`, the activity, negative = inhibition was -17.7% [at 25.6 µM].

For the compound `O=C1OC2CC3CC1CC(O)(C3)C2` (centres undefined), the “activity, negative = inhibition” value was -15.4%. As to `O=C(c1cnccn1)N1CCC[C@@]2(CCN(c3ccccn3)C2)C1`, the “activity, negative = inhibition” value is -9.53%. Regarding `O=C1C(=O)N(Cc2ccc(Cl)c(Cl)c2)c2ccccc21`, the “activity, negative = inhibition” value is 1%. Take `CC(=O)c1ccc(OC(=O)C2c3ccccc3Oc3ccccc32)cc1`: the half-maximal activity concentration (AC50) was 28.2 µM (active). Consider `Cc1cccn2c(=O)c(C=NCc3ccco3)c(Nc3ccc(SC(F)F)cc3)nc12`, for which the “activity, negative = inhibition” value was -27.9%. With `Cc1cccc(-c2n[nH]c([N+](=O)[O-])n2)c1`, the AC50 is 20 µM (active). On to `Cc1nc2c(c(-c3ccccc3)c1C#N)C(=O)c1ccccc1-2`, for which the concentration at half-maximal activity (AC50) is 0.447 µM (active). In the case of `O=c1cc(CSc2nnc(-c3cccnc3)n2-c2ccccc2F)nc2sccn12`, the “activity, negative = inhibition” value is -21.9%.

`Cn1cccc1C(=O)N1CCC2(CCN(Cc3ccncc3)CC2)CC1`: the AC50 was 10 µM (active). For the compound `COc1ccccc1-c1nc(Nc2ccncc2)c2ccccc2n1`, the activity, negative = inhibition was -28.7% [at 2.29 µM].

As to `CO[C@@H]1COC(=O)CCC[C@@H](C)[C@H](OC)COC(=O)CCC[C@H]1C`, the activity, negative = inhibition was -7% [at 11.4 µM].

On to `CCN(CCCc1ccccc1)CCCc1ccccc1`, for which the activity, negative = inhibition is -2.03% [at 25.6 µM].

For `O=C(O)c1cc(=O)cc(C(=O)O)[nH]1`, the “activity, negative = inhibition” value was -3.86%. Consider `CCc1ccc(OCC(=O)NNC(=O)CSc2ncnc3sc(C)c(C)c23)cc1`, for which the “activity, negative = inhibition” value was 13.8%.
